Reference: PubChem BioAssay (NCI)
This is part of a sample that, as a whole, favours compounds with a hit. Of some 83,000 tested, about 20% had one in any assay.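 Cells were grown in 96-well plates and exposed to the test compound at a single concentration for 48 hours; results are reported as percent growth, with values below 10 considered active.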 A number with no mark means an inactive call. The source made the active and inactive calls.

Legend:
Experiment in all cases: NCI-60 one-dose screen, 48 h (100 = growth as untreated, 0 = no growth, -100 = all killed)
Conditions in all cases: 10 µM unless noted
T-47D breast = system: T-47D breast
BT-549 breast = system: BT-549 breast
MDA-MB-435 melanoma = system: MDA-MB-435 melanoma
SW-620 colon = system: SW-620 colon
MCF7 breast = system: MCF7 breast
HCT-116 colon = system: HCT-116 colon
HCC-2998 colon = system: HCC-2998 colon
KM12 colon = system: KM12 colon

Structure (SMILES) | growth (T-47D breast) | growth (BT-549 breast) | growth (MDA-MB-435 melanoma) | growth (SW-620 colon) | growth (MCF7 breast) | growth (HCT-116 colon) | growth (HCC-2998 colon) | growth (KM12 colon)
O=C(COc1cccc(/C=C2\Oc3ccccc3C2=O)c1)c1ccc([N+](=O)[O-])cc1 | 51.6% | 110% | 116% | 113% | 50.7% | 92.2% | 96.8% | 110%
O=C(NNc1ccc(-c2ccccc2)nn1)c1ccccc1 | 98.8% | 94.6% | 101% | 103% | 92% | 91.3% | 106% | 102%
COCc1nc2ccccc2[nH]1 | 104% | 164% | 102% | 106% | 88.7% | 99.9% | 106% | 106%
O=C(Nc1cccc(C2=NCCN2)c1)c1cccc(C(=O)Nc2cccc(C3=NCCN3)c2)c1 | 96.7% | 110% | 98.8% | 98.2% | 88.4% | 99.7% | 107% | 101%
CCN(CC)CCS(=O)(=O)CCNc1ccnc2cc(Cl)ccc12 | 43.4% | -0.495% (active) | 3.99% (active) | 7.17% (active) | 26.9% | 6.59% (active) | -13.5% (active) | -24.5% (active)
Cc1nc(-c2ccccc2)sc1CC#N | 103% | 113% | 105% | 103% | 102% | 108% | 109% | 107%
C=C(C)[C@@H]1CC[C@]2(C(=O)O)CC[C@]3(C)[C@H](CC[C@@H]4[C@@]5(C)C/C(=C/c6ccco6)C(=O)C(C)(C)[C@@H]5CC[C@]43C)[C@@H]12 | -8.1% [100 µM] (active) | -67.8% [100 µM] (active) | -75.9% [100 µM] (active) | -34.7% [100 µM] (active) | -53.2% [100 µM] (active) | -74.7% [100 µM] (active) | -78.1% [100 µM] (active) | -96.3% [100 µM] (active)
COc1ccc(NCc2cn(-c3ccc(C(=O)O)cc3)nc2-c2ccc(C(=O)O)cc2)cc1C(F)(F)F | 92.7% | 98% | 101% | 97.2% | 96.1% | 104% | 104% | 102%
CC(C)(C)c1cc(C(=O)N2CCC(C(=O)NCCN)CC2)cc(C(C)(C)C)c1 | 78.8% | 95.4% | 98% | 103% | 92% | 99.4% | 106% | 105%
CC(C)=CC/C=C(/C)[C@H]1CC[C@]2(C)[C@@H]1CC[C@@H]1[C@@]3(C)CCCNC(C)(C)[C@@H]3CC[C@]12C | -50.9% [100 µM] (active) | -54.9% [100 µM] (active) | -75.4% [100 µM] (active) | -57.5% [100 µM] (active) | -54.6% [100 µM] (active) | -61% [100 µM] (active) | -50.5% [100 µM] (active) | -57.4% [100 µM] (active)
C=C(C)[C@@H]1CC[C@]2(C(=O)NCCNCCNC(=O)OC(C)(C)C)CC[C@]3(C)[C@H](CC[C@@H]4[C@@]5(C)CCC(=O)C(C)(C)[C@@H]5CC[C@]43C)[C@@H]12 | 28% [100 µM] | 54.2% [100 µM] | 36.8% [100 µM] | 28.8% [100 µM] | 22.2% [100 µM] | 17.5% [100 µM] | 60.5% [100 µM] | 34.3% [100 µM]
Cc1cccc(C[C@H](NC(=O)Nc2ccc(C)cc2F)C(=O)N[C@@H]2C(=O)N3C[C@H](O)C[C@H]3C(=O)N3CCN(C)C[C@H]3C(=O)N[C@@H](C)C(=O)N3C[C@H](C)C[C@H]3C(=O)O[C@H]2C)c1 | 25.9% | 22.1% | 21.8% | 47.6% | 26.7% | 14.8% | 35.7% | 43.7%
COc1ccc(-c2cc(-c3ccccc3)nc(NCCNc3ccnc4cc(Cl)ccc34)n2)cc1 | -64.6% (active) | -69.4% (active) | -68.8% (active) | -68.2% (active) | -75.7% (active) | -74.1% (active) | -81.1% (active) | -72.7% (active)
C=C(C)[C@@H]1CC[C@]2(COC(=O)c3ccccc3C(=O)O)CC[C@]3(C)[C@H](CC[C@@H]4[C@@]5(C)CC[C@H](OC(=O)c6ccccc6C(=O)O)C(C)(C)[C@@H]5CC[C@]43C)[C@@H]12 | 39.6% [100 µM] | 28.1% [100 µM] | 30.8% [100 µM] | 41.7% [100 µM] | 48.6% [100 µM] | 21.3% [100 µM] | 4.42% [100 µM] (active) | 11.8% [100 µM]
C#C[C@]1(O)CC[C@H]2[C@@H]3CC=C4c5nc(Nc6ccccn6)sc5CC[C@]4(C)[C@H]3CC[C@@]21C | 10.1% | -27.6% (active) | -32% (active) | -24.9% (active) | 7.94% (active) | 4.49% (active) | 34.5% | -32.3% (active)
O=c1cc(-c2ccccc2)oc2cc(OCc3cn(Cc4ccc(F)cc4)nn3)cc(O)c12 | 44.2% [100 µM] | 16.3% [100 µM] | 98.2% [100 µM] | 102% [100 µM] | 65.7% [100 µM] | 48.5% [100 µM] | 100% [100 µM] | 99.4% [100 µM]
COc1ncc(-c2ccc3nccc(C#CCCCCC(=O)NO)c3c2)cc1NS(=O)(=O)c1ccc(F)cc1F | -22.6% (active) | -13.2% (active) | -7.72% (active) | -30.9% (active) | 2.33% (active) | -50.3% (active) | 7.27% (active) | 9.84% (active)
C=C(C)[C@@H]1CC[C@]2(C(=O)OC)CC[C@]3(C)[C@H](CC[C@@H]4[C@@]5(C)CC/C(=N\OCCC(=NCCC#N)NOCCC#N)C(C)(C)[C@@H]5CC[C@]43C)[C@@H]12 | 15.1% [100 µM] | 4.4% [100 µM] (active) | 14.6% [100 µM] | 22% [100 µM] | 12.4% [100 µM] | 4.16% [100 µM] (active) | 26.9% [100 µM] | 10.9% [100 µM]
COc1ccc(-c2c(C)nn3c(NCCN4CCOCC4)cc(C)nc23)cc1OC | 88.2% | 93.3% | 101% | 99.4% | 95.3% | 90% | 104% | 107%
C[C@@H]1C[C@H]2C(=O)O[C@@H](C)[C@H](NC(=O)[C@H](Cc3cc(F)cc(F)c3)NC(=O)Nc3ccc(Cl)cc3F)C(=O)N3C[C@H](O)C[C@H]3C(=O)N3CCN(C)C[C@H]3C(=O)N[C@@H](C)C(=O)N2C1 | 19.2% | 14.9% | 22.3% | 42% | 23% | 8.85% (active) | 32.8% | 41.2%
CCN(CC)CCCC(C)Nc1c2ccc(C)cc2nc2ccc(OC)cc12 (stereo unspecified) | 70.7% | 73% | 10.2% | -41.4% (active) | 4.31% (active) | 16.6% | 34.9% | 16.4%
Nc1nnc(CSc2nnc3n(Cc4ccccc4)c(=O)c4c5c(sc4n23)CCCC5)s1 | 74% | 117% | 106% | 110% | -30.9% (active) | 89.5% | 105% | 121%
COc1ccc2c3ccnc(C(F)(F)F)c3n(CCCCN)c2c1 | 52.1% | 52.4% | 45.9% | 38.5% | 35.5% | 16.5% | 95.7% | 54.8%
COc1cc(Cl)cc(-c2nn(C(=O)NS(=O)(=O)c3ccccc3)cc2-c2ccncc2)c1 | 92.5% | 36.9% | 91% | 114% | 99.8% | 93.7% |  | 102%
